Data on 31 compounds can be found in PubChem BioAssay (EPA / NIEHS).

Molecules are shown by their SMILES. Inconclusive results are not listed. Calls of active or inactive are those of the source. How the source made its calls, unless noted: active means hit-call score of the fitted dose curve at least 0.9, where 1 is the maximum; inactive means score below 0.9.

Read-out in experiment [1]: Interleukin 17A (IL17A), IL17A (gene 3605)
The experiment can be described thus: BSK_BT_xIL17A: BioMAP Diversity Plus: BT Assay for Interleukin 17A (IL17A) Biomarker Activity (AID 2284229). Conditions: primary human B cells with PBMC. The essentials:
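Secreted IL-17A was the measured endpoint, read by Luminex xMAP multiplex in supernatants of a human B cell/PBMC co-culture harvested 24 h after chemical dosing. Signal increase relative to DMSO defined activity.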

Read-out in experiment [2]: Tumor necrosis factor (Homo sapiens) (UniProt P01375)
Nature of the experiment: BSK_BT_xTNFa: BioMAP Diversity Plus: BT Assay for Tumor necrosis factor alpha (TNF-alpha) Biomarker Activity (AID 2284230). Particulars: primary human B cells with PBMC. The essentials:
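Read-out: Luminex xMAP quantitation of secreted TNF-alpha from a B cell/PBMC co-culture 24 h after compound addition. Signal analysed relative to DMSO vehicle, positive fitting direction.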

Read-out in experiment [3]: Vascular cell adhesion molecule 1 (VCAM1), VCAM1 (gene 7412)
The experiment can be described thus: BSK_MyoF_VCAM1: BioMAP Diversity Plus: MyoF Assay for Vascular cell adhesion molecule 1 (VCAM1) Biomarker Activity (AID 2284231). Conditions: primary human lung fibroblasts. The gist of the method:
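ELISA read-out of VCAM-1 on human lung fibroblasts 24 h after chemical treatment, with positive-direction curve fitting relative to DMSO controls. Parallel cultures were stained with sulforhodamine B for total protein to flag overt cytotoxicity.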

Read-out in experiment [4]: Collagen I, COL1A1 (gene 1277)
The experiment can be described thus: BSK_MyoF_CollagenI: BioMAP Diversity Plus: MyoF Assay for Collagen I Biomarker Activity (AID 2284238). Particulars: primary human lung fibroblasts. The essentials: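 Lung fibroblasts (human primary) dosed, 24 h; Collagen I by ELISA; positive-direction fit vs DMSO control. Parallel SRB total-protein staining (0.1% SRB, 10% TCA fixation, 560 nm) flags overt cytotoxicity.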

Read-out in experiment [5]: Collagen III, COL3A1 (gene 1281)
The experiment can be described thus: BSK_MyoF_CollagenIII: BioMAP Diversity Plus: MyoF Assay for Collagen III Biomarker Activity (AID 2284239). Particulars: primary human lung fibroblasts. The essentials: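 ELISA read-out of collagen III from human lung fibroblasts after 24 h of chemical treatment. The DMSO control served as negative control and baseline, with values fitted in the positive direction.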

The nature of experiment [6]: CCTE_Mundy_HCI_Cortical_NOG_NeuronCount: CCTE's Neurite Outgrowth Assay in rat cortical cells for Neuron Count, Mundy Lab (AID 2284236; active means hit-call score of the fitted dose curve at least 0.9, where 1 is the maximum;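 further: neurons counted by imaging betaIII-tubulin and Hoechst stained cortical cells; cells exposed to compound for about 48 hours before fixation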). The essentials:
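Read-out: neuron number by high-content imaging of betaIII-tubulin (Alexa Fluor-488) and Hoechst-labelled rat primary cortical cells.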

Experiment [7] in a line: CCTE_Mundy_HCI_Cortical_NOG_BPCount: CCTE's Neurite Outgrowth Assay in rat cortical cells for Branch Point Count, Mundy Lab (AID 2284237).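 On AC50: branch points counted about two days after chemical exposure.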 The essentials: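 Measured 50.33 h after dosing, this morphology endpoint uses rat primary cortical cultures labelled for betaIII-tubulin. Branch points are quantified by high-content imaging, with DMSO as negative control and baseline.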

Experiment [8] is described as follows: CCTE_Mundy_HCI_hNP1_Casp3_7: CCTE's Caspase-Glo 3/7 Assay in human neuroprogenitor cells for Apoptosis, Mundy Lab (AID 2284240). The essentials:
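Luminescent caspase-3/7 readout, 26.5 h post-dose, in human neural progenitor cells from WA09 embryonic stem cells. Cells grew 40–44 h at 37 °C, 5% CO2 before chemical addition. Activity analysed as signal increase over DMSO baseline.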

A short description of experiment [9]: UKN2_HCS_IMR90_cell_viability: Viability Assessment in the University of Konstanz (UKN) Leist Lab Neural Crest Cell Migration Assay in human induced IMR90 Pluripotent Stem Cells (UKN2) (AID 2284233).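 Further: viability of neural crest cells differentiated from IMR90 iPSC measured by calcein-AM fluorescence imaging.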 The essentials: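 Neural crest cells derived from IMR90 iPSC migrate into a stopper-free zone for 24 h in EGF/FGF medium, then are exposed to compound for 24 h. Viability assessed by calcein-AM and Hoechst staining with high-content imaging, fitted bidirectionally versus DMSO.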

The nature of experiment [10]: UKN4_HCS_LUHMES_cell_viability: Viability Assessment in the University of Konstanz (UKN) Leist Lab Neurite Outgrowth Assay in human LUHMES cells (UKN4) (AID 2284232). The essentials:
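Human dopaminergic-model LUHMES neurons were exposed to chemicals for 24 h after a 2-day differentiation. Viability was scored by imaging Hoechst H-33342 staining, with activity fitted in both directions relative to DMSO controls.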

Chain of Tumor necrosis factor (Homo sapiens) (P01375 whole entry, looked up): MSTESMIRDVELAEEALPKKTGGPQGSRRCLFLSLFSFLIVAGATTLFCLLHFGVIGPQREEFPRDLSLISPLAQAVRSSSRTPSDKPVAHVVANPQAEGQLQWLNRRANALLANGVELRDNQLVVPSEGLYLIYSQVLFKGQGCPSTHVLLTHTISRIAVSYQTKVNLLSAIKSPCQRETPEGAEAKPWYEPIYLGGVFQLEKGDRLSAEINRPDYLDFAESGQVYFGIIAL

With `CC(C)(COCC1CO1)COCC1CO1` (stereo not drawn), the result in experiment [1], in experiment [2], in [3], in [4] and in experiment [5] was inactive.
As to `O=[N+]([O-])c1ccc(Nc2ccccc2)cc1`, the result in [1], in experiment [2], in [3], in experiment [4] and in experiment [5] was inactive.
On to `NC(=O)c1ccc(N)nc1`, for which the outcome in experiment [6] and in experiment [8] was inactive. Further, the concentration at half-maximal activity (AC50) in experiment [7] was 11.4 µM (active).
With `CC(C)[C@@H](Nc1ccc(C(F)(F)F)cc1Cl)C(=O)OC(C#N)c1cccc(Oc2ccccc2)c1` (stereo partly drawn), the result in [7] and in experiment [8] was inactive.
Take `CS(=O)(=O)c1ccc(C(=O)C2C(=O)CCCC2=O)c(Cl)c1COCC(F)(F)F`: the compound was classed as inactive in [6], in [7] and in experiment [8].
Take `CCOCn1c(-c2ccc(Cl)cc2)c(C#N)c(Br)c1C(F)(F)F`: the AC50 in experiment [9] was 15.1 µM (active); in experiment [6], 58 µM (active); in experiment [7] it was 18.6 µM (active); in experiment [8], 10.5 µM (active).
In the case of `O=S1OC[C@@H]2[C@H](CO1)[C@]1(Cl)C(Cl)=C(Cl)[C@@]2(Cl)C1(Cl)Cl` (stereo partly drawn), the AC50 in [10] was 27 µM (active). Moreover, in experiment [9], the compound was called inactive.
In the case of `[Cl][Sn]([c]1ccccc1)([c]1ccccc1)[c]1ccccc1`, the AC50 in experiment [1] was 0.204 µM (active); in [2], 0.495 µM (active); in experiment [3], 0.0907 µM (active); in [4], 0.0894 µM (active); in experiment [5] it was 0.402 µM (active).
On to `O=c1oc2ccccc2c(O)c1C(CC(O)c1ccc(-c2ccc(Br)cc2)cc1)c1ccccc1` (stereo not drawn), for which the result in [1] and in experiment [2] was inactive. The figures for the concentration at half-maximal activity (AC50) in [3], in experiment [4] and in experiment [5] were 6.21 µM (active), 1.94 µM (active) and 2.53 µM (active), respectively.
As to `Cc1cccc(OP(=O)(Oc2cccc(C)c2)Oc2cccc(C)c2)c1`, the outcome in [1], in experiment [2], in experiment [3], in experiment [4] and in experiment [5] was inactive.
Consider `Cc1c([N+](=O)[O-])c(C)c([N+](=O)[O-])c(C(C)(C)C)c1[N+](=O)[O-]`, for which the result in experiment [1], in experiment [2] and in experiment [5] was inactive. The AC50 in [3] was 20 µM (active); in experiment [4], 32.1 µM (active).
Turning to `CC(C)(C)c1cc([N+](=O)[O-])cc(C(C)(C)C)c1O`, the AC50 was 13.4 µM (active) in experiment [1], 14.8 µM (active) in [2] and 0.0556 µM (active) in experiment [5]. Also, the result in [3] and in experiment [4] was inactive.
As to `Cc1cc(C(F)(C(F)(F)F)C(F)(F)F)ccc1NC(=O)c1cccc(I)c1C(=O)NC(C)(C)CS(C)(=O)=O`, the outcome in experiment [10], in experiment [6], in experiment [7] and in experiment [8] was inactive.
For `Cc1cc(C(C)(C)c2ccc(O)c(C)c2)ccc1O`, the result in experiment [1] and in experiment [2] was inactive. Moreover, the AC50 was 16.4 µM (active) in experiment [3], 15.4 µM (active) in experiment [4] and 15.1 µM (active) in [5].
Turning to `CC(C)=CC1C(C(=O)OCc2cccc(Oc3ccccc3)c2)C1(C)C` (stereo not drawn), the result in [1], in experiment [3], in experiment [4] and in [5] was inactive. In experiment [2], the AC50 is 20 µM (active).
On to `CNC(=O)CSP(=O)(OC)OC`, for which the compound was called inactive in experiment [10], in [9], in experiment [6], in experiment [7] and in [8].
`C[C@]12CC[C@@H](O)C[C@@H]1CC[C@@H]1[C@@H]2CC[C@]2(C)C(=O)CC[C@@H]12`: the result in experiment [1], in experiment [2], in [3], in [4] and in [5] was inactive.
On to `c1ccc(-c2cccc(-c3ccccc3)c2)cc1`, for which the result in [1] and in experiment [2] was inactive. Besides, the AC50 in experiment [3] was 29.1 µM (active); in experiment [4], 26.4 µM (active); in experiment [5], 32.9 µM (active).
Consider `Cc1cc(Cl)ccc1N`, for which the result in experiment [1], in experiment [2], in experiment [3], in experiment [4] and in [5] was inactive.
As for `CC(C=O)Cc1ccc2c(c1)OCO2` (stereo not drawn), the result in experiment [1], in [2], in experiment [3], in experiment [4] and in experiment [5] was inactive.
On to `Oc1cccc(-c2ccccc2)c1`, for which the outcome in experiment [1] and in experiment [2] was inactive. Moreover, the AC50 in experiment [3] was 32.3 µM (active); in [4], 20 µM (active); in [5], 31.3 µM (active).
Turning to `O=S(=O)(c1ccc(Cl)cc1)c1cc(Cl)c(Cl)cc1Cl`, the outcome in experiment [1], in experiment [2], in experiment [3], in [4] and in experiment [5] was inactive.
In the case of `C#CCOC(=O)/C=C(C)/C=C/CC(C)CCCC(C)C` (stereo not drawn), the result in experiment [1], in [2], in [4] and in experiment [5] was inactive. For the same compound, the AC50 in experiment [3] was 20 µM (active).
Regarding `CCOP(=S)(OCC)OP(=S)(OCC)OCC`, the result in experiment [1], in experiment [2], in experiment [3], in experiment [4] and in [5] was inactive.
`Oc1ccc(Cc2ccc(O)cc2)cc1`: the outcome in experiment [1], in experiment [2], in [3], in experiment [4] and in experiment [5] was inactive.
Take `CC(C)N(C(=O)CCl)c1ccccc1`: the AC50 was 5.91 µM (active) in experiment [1]; 12 µM (active) in experiment [2]; 2.36 µM (active) in experiment [3]; 3.62 µM (active) in [4]; 1.12 µM (active) in experiment [5].
Consider `c1ccc2sc(SNC3CCCCC3)nc2c1`, for which the AC50 is 20 µM (active) in experiment [1] and 37.6 µM (active) in experiment [2]. The result in experiment [3], in [4] and in [5] was inactive.
In the case of `Cc1ccccc1OP(=O)(Oc1ccccc1)Oc1ccccc1`, the result in experiment [1] and in experiment [2] was inactive. In addition, the AC50 is 33 µM (active) in experiment [3], 36.9 µM (active) in [4] and 28.2 µM (active) in experiment [5].
Turning to `CCOC(=O)C(SP(=S)(OC)OC)c1ccccc1` (stereo not drawn), the result in [1], in experiment [2], in experiment [3], in [4] and in experiment [5] was inactive.
Consider `Cc1ccc(OP(=O)(Oc2ccc(C)cc2C)Oc2ccc(C)cc2C)c(C)c1`, for which the AC50 in experiment [1], in experiment [2] and in experiment [5] was 20 µM (active) throughout. In addition, the outcome in experiment [3] and in experiment [4] was inactive.
On to `O=S(=O)(C(Cl)(Cl)Cl)C(Cl)(Cl)Cl`, for which the AC50 in experiment [1] was 3.08 µM (active); in experiment [2], 4.36 µM (active); in [3], 3.12 µM (active); in experiment [4], 3.07 µM (active); in experiment [5] it was 4.1 µM (active).
